The record followed here is PubChem BioAssay (NCI).

The panel holds about 83,000 compounds, 20% with a hit somewhere; the sample as a whole holds those more often.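 Method: cells in 96-well plates; compound added at one concentration; 48 h incubation; percent growth measured; values under 10 scored active.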 A number with no mark means an inactive call. Calls of active or inactive are those of the source.

In the assay the test system is NCI/ADR-RES ovarian. The assay is described as follows: NCI-60 one-dose screen, 48 h (100 = growth as untreated, 0 = no growth, -100 = all killed). The following applies: 10 µM unless noted. As for the experimental part: Growth inhibition of the NCI/ADR-RES human […] tumor cell line is measured as a screen for anti-cancer activity. Cells are grown in 96 well plates and exposed to the test compound for 48 hours. Compounds are tested at a single concentration, which is 10^-5 M for most compounds. The reported endpoint is percent growth (GI% or GIPRCNT), where numbers from 0 - 100% represent growth inhibition, and numbers from -100% - 0 represent cell death. For example, a value of 40 represents 60% growth inhibition. A value of 0 means no net growth occurred over the course of the experiment. A value of -40 indicates 40% of cells at the beginning of the experiment died by the end of the experiment. A value of -100 means all cells are dead at the end of the experiment.
NCI-60 Human Tumor Cell Lines Screen was performed using the standard one-dose NCI protocol, which is described in more detail at https://dtp.cancer.gov/discovery_development/nci-60/default.htm.
Compounds with GIPRCNT values below 10 were considered active. Activity score was based on GIPRCNT using the following formula: […]
Score is 0 for GIPRCNT values of 100 or above, 50 for GIPRCNT values of 0, and 100 for GIPRCNT values of -100.
As for `Nc1nc(-c2cc3c(cc2Cl)NC(=O)/C3=C/c2ccc(Cl)cc2)cs1`, the growth is 74.5%.

With `Cc1ncc(CO)c(C(=O)O)c1O`, the growth was 104%.

Consider `O=C(CSc1nnc(-c2ccccc2)o1)Nc1ccc(C(=O)/C=C/c2ccccc2)cc1`, for which the growth is 53.6%.

In the case of `COc1ccc(-c2nnc(SCC(=O)N3CCN(c4cc5c(cc4F)c(=O)c(C(=O)O)cn5C4CC4)CC3)o2)cc1OC`, the growth was 98.1%.

With `COc1cc(Cn2cc3c(c2)-c2onc(CO)c2CC3)cc(OC)c1OC`, the growth is 93.8%.

Consider `O=C(COc1ccc(Cl)cc1)N1CCN(Cc2ccc3c(c2)OCO3)CC1`, for which the growth is 92.6%.

On to `COc1ccc(/C=C/C(=O)c2ccc(Oc3ncnc4ccccc34)cc2)cc1OC`, for which the growth is 80.3%.

`CSc1ccc(C(=O)C[n+]2cccc(C)c2)cc1`: the growth is 104%.

On to `O=C1OC(N(Cc2ccc(Cl)cc2)c2ccccc2)c2ccccc21` (stereo not given), for which the growth was 105%.

Consider `CN1CCN(Cn2nc(-c3cc(F)c(Cl)cc3Cl)n(/N=C/c3ccc(N(C)C)cc3)c2=S)CC1`, for which the growth was 65.9%.

On to `O=C1C(Cl)=C(Nc2ccccc2)C(=O)C(Cl)=C1Nc1ccccc1`, for which the growth is 102%.

With `COc1ccc(OCC(O)CN2CCN(c3ccc(Cl)cc3)CC2)cc1` (stereo not given), the growth is 185%.

As for `O=C(NCCNc1nccc(-c2c(-c3cccc(O)c3)nc3sccn23)n1)c1cc(N2CCOCC2)cc(C(F)(F)F)c1`, the growth was 103%.

Regarding `Clc1ccc(OCc2nc(-c3ccccc3)n[nH]2)c(Cl)c1`, the growth was 101%.

On to `Cc1ccccc1C[P+](c1ccccc1)(c1ccccc1)c1ccccc1`, for which the growth is 114%.

For the molecule `O=S(=O)(O)c1ccc(F)cc1`, the growth is 104%.

For `OC(COc1ccccc1Cl)CN1CCN(c2ccc(Cl)cc2)CC1` (stereo not given), the growth is 115%.

In the case of `COc1ccc(Cl)cc1NC(=O)c1cc2c([nH]1)-c1nc(NC(=O)C(C)C)sc1CC2`, the growth is 93.9%.

Regarding `CC[C@@]1(O)C(=O)OCc2c1cc1n(c2=O)Cc2c-1nc1ccccc1c2/C=N/OC(C)(C)C`, the growth is 1.09% (active).

For the molecule `Fc1ccc(/C=N/n2c(-c3cc(Cl)cc(Cl)c3Cl)nn(CNc3ccc(Cl)nn3)c2=S)cc1`, the growth is 86.7%.

For the molecule `Cc1ccc2nc(-c3ccc(-n4on4-c4ccc(/C=C/c5ccc(-n6on6-c6ccc(-c7nc8ccc(C)cc8s7)cc6)cc5S(=O)(=O)O)c(S(=O)(=O)O)c4)cc3)sc2c1`, the growth is 109%.

With `COc1cc(NC(C)CCCN2C(=O)c3ccccc3C2=O)c2nccc(C)c2c1OC` (stereo not given), the growth is 74%.

For `CN(C)C(=O)Nc1nc2cc(Cl)c(Cl)cc2[nH]1`, the growth is 3.19% (active).

Take `CC(=O)c1cc2c(c(O)c1C)C(=O)C(=O)c1c(O)cccc1-2`: the growth is -8.15% (active).

With `NC(CCCC(N)C(=O)c1ccccc1)C(=O)O` (stereo not given), the growth was 103%.

In the case of `COc1ccc(-c2coc3c(CO)c(O)ccc3c2=O)cc1`, the growth was 86.3%.

With `C/C(=N\N=C1/SCC(=O)N1c1ccccc1)c1ccco1`, the growth was 104%.

In the case of `Cc1ccn2cc(Cc3cc(=O)oc4c3ccc3ccccc34)c(=O)nc2c1`, the growth is 105%.

Regarding `FC(F)(F)c1cn(CC2CNC2)c2ncnc(Cl)c12`, the growth was 102%.

As for `c1nc(SC2=NCCN2)c2[nH]cnc2n1`, the growth is 22.5%.

With `O=C(Nc1ccc(-n2cc(-c3ccncc3)c(-c3ccc(O)c(Cl)c3)n2)cc1)Nc1ccc(Cl)c(C(F)(F)F)c1`, the growth was 17.9%.

Regarding `CCOc1ccc(NC(=O)Nc2cc(C(C)C)ccc2C)cc1`, the growth is 58.7%.

`COc1ccc(SC2c3ccc(O)cc3Oc3nc(N)c(C#N)c(N)c32)cc1` (stereo not given): the growth was 98.8%.

Consider `COc1ccc(CCNC=O)cc1OC`, for which the growth is 97.4%.

Consider `CN(C)c1ccc(/C=N/N=C(N)N)cc1`, for which the growth is 50.5%.

Consider `O=C1OC(c2ccc(-c3ccccc3)cc2)=C/C1=C/C=C/c1ccccc1`, for which the growth is 114%.

Take `CCc1c(C)c2cc3nc(NCc4ccccc4)oc3c(C)c2oc1=O`: the growth was 51.2%.

Consider `COc1ccccc1N1CCN(CCCOc2ccc(OCCCN3CCN(c4ccccc4OC)CC3)c(C(=O)c3cc(OC)c(OC)c(OC)c3)c2)CC1`, for which the growth is 105%.

Regarding `CCn1c(C)nc([N+](=O)[O-])c1Sc1nc(N)nc2nc[nH]c12`, the growth is 25.5%.

As to `COCCNC(C(=O)c1ccccc1)c1ccccc1` (stereo not given), the growth was 107%.
